PubChem BioAssay (NCI)
“And” between values parts separate entries of the source, which are not always exact repeats. Equal values may be shown once. Compounds without any hit were thinned out: in the full panel of roughly 83,000, 20% have a hit.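 Testing used 96-well plates and a 48-hour single-concentration exposure. Example: -40 means 40% of the starting cells died.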 The source made the active and inactive calls. The calls were made as follows: active = growth percent below 10; inactive = the rest.

Tested on: SK-MEL-5 melanoma
Experiment: NCI-60 one-dose screen, 48 h (100 = growth as untreated, 0 = no growth, -100 = all killed)
Details: 10 µM unless noted

Row | SMILES | growth
1 | Oc1ccccc1C=Nc1ccc(N2CCN(c3ccccc3)CC2)cc1 | 97.2% (inactive)
2 | Fc1ccc(NC(c2ccc(F)cc2)C2CCN(CCCCc3ccccc3)CC2)cc1 (stereo unspecified) | -3.5% (active)
3 | NCCOCCOc1ccccc1 | 114% (inactive)
4 | COc1ccc(/C=C/C(=O)c2cc3c(N)c(C(=O)Nc4ccccc4)sc3nc2C)cc1 | 4.63% (active)
5 | COc1ccc(/C(C)=C(\c2ccc(OCCN3CCCCCC3)cc2)c2ccc(OC(=O)C3CCCCC3)cc2)cc1 | -99.7% (active)
6 | N=c1c2c(-c3ccccc3)c(-c3ccccc3)oc2ncn1NC(=O)c1cccnc1 | 93.4% (inactive)
7 | O=C(Nc1cc(C(F)(F)F)cc(C(F)(F)F)c1)c1cc(Cl)ccc1O | -70.3% (active)

Tested on: UACC-62 melanoma
Experiment: as above
Details: 10 µM unless noted

Row | SMILES | growth
8 | C[N+]1=C(/C=C\C=C\c2ccccc2)C(C)(C)c2ccccc21 | -16.1% (active)
9 | O=C(/C=C/C12c3ccccc3C(c3ccccc31)C1C(=O)NC(=O)C12)c1ccncc1 (stereo unspecified) | 23.4% (inactive)
10 | CN1CCN(Cc2ccc(NC(=O)c3nc4ccc5[nH]ncc5c4c4c3CCCC4)cc2C(F)(F)F)CC1 | -87.5% (active)
11 | CC(=O)c1nn(-c2ccccc2)/c(=N/N=Cc2cn(-c3ccccc3)nc2-c2cc3ccccc3oc2=O)s1 | 92.9% (inactive)
12 | CN1CCN(Cc2ccc(NC(=O)c3cccc(C#Cc4c(N)ncc5ccc(F)cc45)c3)cc2C(F)(F)F)CC1 | -51.1% (active)
13 | CCN(C(=O)N1CCN(c2cc3c(cc2F)c(=O)c(C(=O)O)cn3C2CC2)CC1)c1nc(-c2ccccc2)cs1 | 13.1% (inactive)
14 | COc1ccc(-c2ccccc2)cc1-c1c(Nc2cc(Cl)cc(Cl)c2O)c(=O)c1=O | 10.6% (inactive)
15 | COc1cc(CO)cc2cc3ccccc3nc12 | 98.7% (inactive)
16 | N=C(N)c1ccc(-c2ccc(-c3ccc(Cl)c(Cl)c3)s2)cc1 | 88.6% (inactive)
17 | Cc1c(C(=O)OCCCCOC(=O)c2c(C)n(C)c3scc[n+]23)[n+]2ccsc2n1C | 95.7% (inactive)
18 | COc1ccc(/C(C)=C(\c2ccc(OCCN3CCOCC3)cc2)c2ccc(OC(=O)C3CCCCC3)cc2)cc1 | 110% (inactive)
19 | CCOc1ccccc1NC(=O)c1cc2ccccc2cc1O | 21.2% (inactive)
20 | O=S(=O)(Nc1ccc(F)cc1)c1ccc(-c2cnc(C3CC3)o2)cc1 | 27.5% (inactive)
21 | CN(C)c1ccc2nc3ccc(=O)cc-3sc2c1 | 32.5% (inactive) and 32.9% (inactive)
22 | COC(=O)N/N=C/c1c[n+]([O-])c2ccccc2[n+]1[O-] | 101% (inactive)
23 | COc1cc(F)c(/C=C/c2cc(/C=C/c3cc(OC)c(OC)cc3F)n(-c3cc(F)cc(F)c3)n2)cc1OC | 26.8% (inactive)
24 | Clc1ccc(CNc2ccc3nc(CCC4CCCCC4)[nH]c3c2)cc1 | 67.4% (inactive)
25 | FC(F)(F)Sc1ccc(/C=C/c2cc(/C=C/c3ccc(SC(F)(F)F)cc3)n(-c3ccccc3)n2)cc1 | 84.5% (inactive)
26 | CC(=O)N1N=C(c2ccc(Nc3nc(Nc4ccc(F)cc4)nc(Nc4ccc(F)cc4)n3)cc2)CC1c1ccccc1 (stereo unspecified) | 95.4% (inactive)
27 | COC1/C=C/OC2(C)Oc3c(C)c(O)c4c(O)c(c(C=NOC(c5ccccc5)c5ccccc5)c(O)c4c3C2=O)NC(=O)/C(C)=C/C=C/C(C)C(O)C(C)C(O)C(C)C(OC(C)=O)C1C (stereo unspecified) | -4.64% (active)

Row | SMILES | growth
28 | Nc1ccccc1SC(CC(=O)c1ccccc1)c1ccc([N+](=O)[O-])cc1 (stereo unspecified) | 90.9% (inactive) and 84.5% (inactive)
29 | Cc1ccc(/C=C/c2c(C(=O)/C=C/c3ccccc3)c(C)nc3ccccc23)cc1 | 29.2% (inactive)
30 | COc1ccc(/C=C(\C#N)c2cc3ccccc3[nH]2)cc1 | 31.4% (inactive)
31 | Cc1ccc(Cl)cc1N1CCN(C(=O)[C@@H]2C[C@@H]2c2ccc(F)cc2)CC1 | 69.7% (inactive)
32 | COc1ccc(/C=C2/C(=O)N=C3N2NC(c2ccccc2)=CN3c2ccccc2)cc1 | 94.2% (inactive)
33 | COc1ccc2nc3cc(Cl)ccc3c(NCCCNCCC(C)O)c2c1 (stereo unspecified) | -57% (active)
34 | COc1ccc(-c2nc(Cl)c3c(C)nn(-c4ccc(F)cc4)c3n2)cc1 | 100% (inactive)
35 | C=CCOc1ccc(/C=C2\SC(=S)N(CCc3ccc(O)cc3)C2=O)cc1 | 73.8% (inactive)
36 | O=C1N=c2ccccc2=C1c1sc(=S)n(C2CC(=O)N(c3ccc(Cl)cc3)C2=O)c1O (stereo unspecified) | 95.9% (inactive)
37 | COc1c(O)c(O)cc2c3c(oc12)CC(c1ccc2c(c1)OCO2)CC3=O (stereo unspecified) | 4.1% (active)
38 | O=C(c1cccc(Br)c1)N1CCN(c2ccnc3cc(Cl)ccc23)CC1 | 70.1% (inactive)
39 | Cc1ccc(S(=O)(=O)OC[C@@]2(C)CC[C@]3(C)CC[C@]4(C)C(=C3C2)C=C[C@@H]2[C@@]3(C)CCCNC(C)(C)[C@@H]3CC[C@]24C)cc1 | 61.1% (inactive)
40 | Oc1ccccc1C=Nc1ccc(N2CCN(c3ccccc3)CC2)cc1 | 95.4% (inactive)
41 | Fc1ccc(NC(c2ccc(F)cc2)C2CCN(CCCCc3ccccc3)CC2)cc1 (stereo unspecified) | 26% (inactive)
42 | NCCOCCOc1ccccc1 | 102% (inactive)
43 | COc1ccc(/C=C/C(=O)c2cc3c(N)c(C(=O)Nc4ccccc4)sc3nc2C)cc1 | 22.9% (inactive)
44 | COc1ccc(/C(C)=C(\c2ccc(OCCN3CCCCCC3)cc2)c2ccc(OC(=O)C3CCCCC3)cc2)cc1 | -73.7% (active)
45 | N=c1c2c(-c3ccccc3)c(-c3ccccc3)oc2ncn1NC(=O)c1cccnc1 | 104% (inactive)
46 | O=C(Nc1cc(C(F)(F)F)cc(C(F)(F)F)c1)c1cc(Cl)ccc1O | -56% (active) and -42.8% (active)
